These results are taken from PubChem BioAssay (NCI).

About 83,000 compounds went through this panel and 20% of them were active in at least one assay; those are over-represented in the sample as a whole.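 Method: cells in 96-well plates; compound added at one concentration; 48 h incubation; percent growth measured; values under 10 scored active.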 Unmarked numbers belong to inactive results. Active and inactive are the calls of the source.

The assay deals with MDA-MB-468 breast. As to the kind of experiment: NCI-60 one-dose screen, 48 h (100 = growth as untreated, 0 = no growth, -100 = all killed). As to conditions: 10 µM unless noted.
For the compound `CN1CCN(Cc2ccc(NC(=O)c3ccc(C(C)(C)C)c(C#Cc4cnc5cccnn45)c3)cc2C(F)(F)F)CC1`, the growth was -6.22% (active).
The figure for `COc1ccc(/C=C\c2cc(OC)c(OC)c(OC)c2)cc1OC(=O)c1cccc(Cn2cc(CCOC(=O)c3cccc(Cn4nnc5c4C(=O)c4ccccc4C5=O)c3)nn2)c1` is 5.62% (active); for `CN1CCN(c2ccc(Nc3ncc4[nH]c(=O)n(Cc5ccccc5N)c4n3)cc2)CC1` it is 111%.
The figure for `C/C(O)=C(\C=N\C(N)=S)C(=O)Nc1ccccc1` is 92.8%.
The figure for `CC(=O)c1cccs1` is 105%.
Take `O=C(Nc1cccc(Cl)c1)Nc1nccs1`: the growth was -0.235% (active).
Under `C[C@@H]1C(=O)N(C[C@H](Cc2ccccc2)N(Cc2ccccc2)Cc2ccccc2)[C@]1(Cc1ccccc1)C(=O)OC(C)(C)C` stands 10.7%.
For the compound `COc1ccc(C(=O)C(C)Br)cc1OC` (centres undefined), the growth was 77.6%.
As for `C=CCN=c1sc(-c2ccc3ccccc3c2)cn1NC(=O)c1cc2ccc1CCc1ccc(cc1)CC2`, the growth was 39.1%.
In the case of `COc1ccc(-c2nc(N3CCCC3=O)sc2Br)cc1OC`, the growth is 94.8%.
Turning to `CCCCCCCCCCCC[N+]1(CCCCCCCCCCCC)CCCC(C)C1` (centres undefined), the growth is -89.7% (active).
With `CN1CCN(c2ccc(C(=O)Nc3n[nH]c4ccc(Cc5cc(F)cc(F)c5)cc34)c(NC3CCOCC3)c2)CC1`, the growth is -72.3% (active).
The figure for `COc1cc(-c2ncn(/C=C\C(=O)OC(C)C)n2)cc(C(F)(F)F)c1` is -40.6% (active); for `Cc1c(C(N)=O)sc2c1c(=O)n(Cc1ccccc1)c1nnc(S(C)(=O)=O)n21` it is 57.1%.
